In PubChem BioAssay (NCATS):

Columns and labels:
[1] = qHTS profiling of the MIPE4 collection as inhibitors of Plasmodium falciparum (3D7) proliferation (AID 743344);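 note: scaled between DMSO vehicle wells and 0.29 µM artemisinin as full inhibition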; conditions: P. falciparum 3D7 in erythrocytes, SYBR Green DNA fluorescence, 72 h; at 28.5 µM unless noted
Summary of the method: (§1)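 Parasite DNA was quantified by SYBR Green I fluorescence (ex 485, em 535 nm) after overnight lysis in saponin/Triton buffer at room temperature. Cultures at 0.3% parasitemia and 2.5% hematocrit were first exposed to compound for 72 h at 37 C; signals were normalised to artemisinin (0.29 uM) and vehicle wells.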

[2] = qHTS profiling of the MIPE4 collection as inhibitors of Plasmodium falciparum (DD2) proliferation (AID 743345); conditions: P. falciparum Dd2 in erythrocytes, SYBR Green DNA, 72 h; at 28.5 µM unless noted
Summary of the method: as §1

[3] = qHTS profiling of the MIPE4 collection as inhibitors of Plasmodium falciparum (DD2) proliferation (Rep 2) (AID 743346); conditions: P. falciparum Dd2 in erythrocytes, SYBR Green DNA, 72 h; at 28.5 µM unless noted
Summary of the method: as §1

[4] = qHTS profiling of the MIPE4 collection as inhibitors of Plasmodium falciparum (HB3) proliferation (AID 743347);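 note: plate controls were DMSO vehicle wells for no effect and artemisinin wells for full effect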; conditions: P. falciparum HB3 in erythrocytes, SYBR Green DNA, 72 h; at 28.5 µM unless noted
Summary of the method: as §1

[5] = High-throughput drug toxicity screening in the BPDCN cell line Gen2.2 (AID 1224824); conditions: Gen2.2 BPDCN cells; at 45.8 µM (top of the series) unless noted;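 note: cells exposed to compounds for 48 h before reading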
Summary of the method: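 Seed 500 exponentially growing Gen2.2 cells/well; add compounds by pin tool; incubate 48 h, 37 °C, 5% CO2; add CellTiter-Glo, 15 min RT; read luminescence. % activity vs DMSO (100%) and bortezomib (0%).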

[6] = High-throughput drug toxicity screening in the BPDCN cell line Cal-1 (AID 1224825); conditions: Cal-1 BPDCN cell viability, qHTS; at 45.8 µM (top of the series) unless noted
Summary of the method: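 CellTiter-Glo luminescence after 48 h compound exposure; percent activity scaled with DMSO as 100% and bortezomib (9.2 uM final) as 0%. Cal-1 cells seeded at 500/well in RPMI, 10% FBS, no phenol red.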

Row | SMILES | parasite growth, % of DMSO control [1] | parasite growth remaining, % of DMSO control (lower = more inhibition) [2] | parasite growth, % of control (lower = inhibition) [3] | growth, % of control [4] | cell viability, % of control (lower = more cytotoxic) [5] | viability (% of control) [6]
1 | CC1(C)O[C@@H]2C[C@@H]3[C@H]4C[C@@H](F)C5=CC(=O)C=C[C@]5(C)[C@@]4(F)[C@@H](O)C[C@]3(C)[C@]2(C(=O)CO)O1 | 53.6% | 97% | 53.7% | 76% | 45.3% | 54.5%
2 | CN(C1CCc2c(c3ccccc3n2CC(=O)O)C1)S(=O)(=O)c1ccc(F)cc1 (stereo not drawn) | 15.9% | 93.1% | 19% | 19.9% | 243% | 39.5%
3 | COc1cc(-c2nn(C3CCC(N4CCN(C(C)=O)CC4)CC3)c3ncnc(N)c23)ccc1NC(=O)c1cc2ccccc2n1C (stereo not drawn) | 5.39% | 12.1% | 20.7% | 7.32% | 34.5% | 9.55%
4 | Cc1nc2ccc(CN(C)c3ccc(C(=O)N[C@@H](CCC(=O)O)C(=O)O)s3)cc2c(=O)[nH]1 | 211% | 106% | 54.1% | 424% | 185% | 32.8%
5 | Cc1cc(Nc2ncnc3ccc(-c4ccc(CNCCS(C)(=O)=O)o4)cc23)ccc1Oc1ccn2ncnc2c1 | 5.93% | 7.77% | 7.94% | 2.65% | 3.66% | 0.85%
6 | O=C(O)CO.[NH2-].[NH2-].[Pt+2] | 92.3% | 95.3% | 83.9% | 94.7% | 124% | 100%
7 | OCCCNc1cc(-c2ccnc(Nc3cccc(Cl)c3)n2)ccn1 | 5.7% | 10.1% | 19.1% | 6.21% | 4.08% | 2.53%
8 | COc1ccc(-c2cc3c(C)nc(N)nc3n(C3CCC(OCCO)CC3)c2=O)cn1 (stereo not drawn) | 5.2% | 7.58% | 7.09% | 3.04% | 9.04% | 3.91%
9 | O=C(CCCCCCNC(=O)c1cnc(N(c2ccccc2)c2ccccc2)nc1)NO | 5.31% | 7.75% | 7.25% | 11% | 5.14% | 3.58%
10 | COc1cccc2c(NCc3ccccc3)nc(-n3c(N)nc4ccccc43)nc12 | 5.92% | 5.67% | 11.4% | 3.05% | 3.5% | 2.1%
11 | Nc1cccc(-c2cc3c(Oc4cccc(O)c4)ncnc3[nH]2)c1 | 33.1% | 86% | 52.9% | 43.2% | 115% | 9.2%
12 | CCNC(=O)Nc1ccc2ncc(Nc3ccc(C)cc3)nc2n1 | 19.5% | 71.6% | 33% | 16.3% | 50.5% | 19.7%
13 | CC1COC2(CCN(c3nc(=O)c4cc(C(F)(F)F)cc([N+](=O)[O-])c4s3)CC2)O1 (stereo not drawn) | 20.5% | 70% | 33.5% | 29.9% | 104% | 110%
14 | CC=CC1=C(C(=O)O)N2C(=O)[C@H](NC(=O)[C@H](N)c3ccc(O)cc3)[C@@H]2SC1 | 99.8% | 99.9% | 99.4% | 88% | 52.6% | 89.2%
15 | Cc1cc(Nc2nc(N[C@@H](C)c3ccc(F)cc3)c(C#N)cc2F)n[nH]1 | 7.05% | 7.99% | 9.75% | 6.34% | 218% | 12.6%
16 | Nc1nc(NCCNc2ncc(-n3ccnc3)c(-c3ccc(Cl)cc3Cl)n2)ccc1[N+](=O)[O-] | 16.9% | 80% | 44.4% | 4.45% | 9.17% | 4.88%
17 | Cc1cc(C(=O)N2CCN(c3cccc(Cl)c3)CC2)n(-c2ccccc2)n1 | 97.2% | 107% | 98.6% | 108% | 88.4% | 18.2%
18 | Cc1nc(N)ncc1-c1nc(N2CCOCC2)c2sc(C(C)(C)O)cc2n1 | 5.28% | 8.49% | 7.48% | 1.99% | 38.1% | 14%
19 | Cn1c2ccccc2c2c3c(c4c5ccccc5n(CCC#N)c4c21)CNC3=O | 16% | 7.7% | 30.7% | 54.6% | 12.7% | 15.7%
20 | CC(C)(C)NC(=O)[C@H]1CN(Cc2cccnc2)CCN1C[C@@H](O)C[C@@H](Cc1ccccc1)C(=O)N[C@H]1c2ccccc2C[C@H]1O | 19.6% | 42.6% | 27.8% | 7.39% | 129% | 85.6%
21 | Cc1cc(CN2CCN(c3c(Br)cnc4nc(-c5ccc(N6CCN(C)CC6)cc5)[nH]c34)CC2)no1 |  | 6.44% | 25.8% | 4.61% | 3.72% | 2.79%
22 | Cc1ccc(NC(=O)C2(c3ccc4c(c3)OC(F)(F)O4)CC2)nc1-c1cccc(C(=O)O)c1 |  | 6.69% | 7.61% | 5.22% | 8.23% | 6.82%
23 | CC1(C)CC(=O)c2c(C(F)(F)F)nn(-c3ccc(C(N)=O)c(NC4CCC(OC(=O)CN)CC4)c3)c2C1 (stereo not drawn) | 7.32% | 8.43% | 11.6% | 4.41% | 1.95% | 13.9%
24 | NC(=O)c1cccc2cn(-c3ccc([C@@H]4CCCNC4)cc3)nc12 |  | 11.3% | 25.3% | 6.74% | 116% | 5.94%
25 | CN(C)CC(C)(C)CNc1nn2c(-c3ccccc3)nnc2cc1C1CCC1 | 20% | 21.9% | 40.5% | 48.8% | 13.9% | 3.65%
26 | CCCCCCCCCC(=O)N[C@@H](Cc1c[nH]c2ccccc12)C(=O)N[C@H](CC(N)=O)C(=O)N[C@@H](CC(=O)O)C(=O)N[C@@H]1C(=O)NCC(=O)N[C@@H](CCCN)C(=O)N[C@@H](CC(=O)O)C(=O)N[C@H](C)C(=O)N[C@@H](CC(=O)O)C(=O)NCC(=O)N[C@H](CO)C(=O)N[C@@H]([C@@H](C)CC(=O)O)C(=O)N[C@@H](CC(=O)c2ccccc2N)C(=O)O[C@@H]1C | 409% | 96.7% | 108% | 299% | 128% | 108%
